The text below walks through data of PubChem BioAssay (NCI).

The panel holds about 79,000 compounds, 15% with a hit somewhere; the sample as a whole holds those more often. A number with no mark means an inactive call. Active and inactive are the calls of the source. Rule as the data show it: active = growth inhibition above about 70%; inactive = the rest.

The assay in a line: NCI Yeast Anticancer Drug Screen. Data for the rad50 strain (AID 155).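 Also: 0% = growth of vehicle-only cultures of the same strain.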 As to conditions: S. cerevisiae rad50 strain growth inhibition; at 11.0 µM; hits give high values. A digest of the protocol: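 Compounds were tested on a yeast strain with an engineered DNA damage repair alteration; the reported value is growth inhibition normalised to vehicle treatment.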
As to `NC1CCCCC1N.Nc1c(N=Nc2ccc(-c3ccc(N=Nc4cc(S(=O)(=O)[O-])c5ccccc5c4N)cc3)cc2)cc(S(=O)(=O)[O-])c2ccccc12.[OH3+].[OH3+].[Pt+4]`, the growth inhibition is 28%. Consider `COC(=O)CCC(NC(=S)N/N=C(\C)c1ccccn1)C(=O)OC` (stereo unspecified), for which the growth inhibition is 26%. The result for `NC(=O)C(=O)NNc1ccccc1` reads 31%; that for `COc1cc(C2SCC(=O)N2c2ccc(-c3ccc(-n4c(-c5ccccc5)nc5ccccc5c4=O)cc3)cc2)ccc1O` (stereo unspecified), 0%. For `COc1ccc(/C=C/c2sc3ccccc3[n+]2CCCCI)cc1OC`, the growth inhibition was -7%. The figure for `Cc1c(C(C)C)cc(OCCO)cc1C(C)C` is 2%; for `Cc1cc(NCCCCCCCCNc2cc(C)nc3cc(N)ccc23)c2ccc(N)cc2n1` it is 92% (active); for `C=C(Cl)COC(=O)Nc1cccc(Cl)c1` it is 58%. Regarding `CC(=O)OC1CC2C(C)(C)C(=O)C=C[C@]2(C)C2CCC3(C)C(=CCC3[C@H](CO)C[C@H](O)C(=O)C(C)(C)O)[C@]12C` (stereo partly specified), the growth inhibition was -16%. As to `COc1ccc(/C=C/C(=O)c2ccccc2)cc1OC`, the growth inhibition was -5%.

`COc1c(O)c(C=O)c(Br)c(C=O)c1O`: the growth inhibition was 15%. Consider `O=[N+]([O-])c1cc(Cl)cnc1Br`, for which the growth inhibition is 81% (active). The result for `Cc1ccc2c(c1)C1(SC(C)C(=O)N1c1ccc(Cl)cc1)C(=O)N2` (stereo unspecified) reads 9%; that for `COc1cc(CSc2ccc(O)cc2)cc(O)c1O`, -2%; that for `Cc1ccc2c3ccc4c(c3n(C)c2c1)C(=O)C=CC4=O`, 3%. Regarding `O=C(Nc1ccc(Cl)cc1)Nc1nnc2nc(C(C(=O)c3cccc([N+](=O)[O-])c3Cl)c3nc4nnc(NC(=O)Nc5ccc(Cl)cc5)n4[nH]c3=O)c(=O)[nH]n12`, the growth inhibition was 2%.
